Only some compounds are listed: those with a hit (about 19% of all), similar ones and a draw of the others.
HT1080NT lethal: kills 2HG-producing HT-1080-NT fibrosarcoma cells; HT-1080-NT fibrosarcoma viability, CellTiter-Glo ATP luminescence, 48 h; Potency, µM (top dose mostly 46.1 µM), actives largely listed as cytotoxic; 360,000 tested, 1.6% active;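 also: NT is the 2HG producing partner of a matched IDH1 knockdown line; nearly all actives have a fitted effect of over 55% in size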
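Viability of the 2HG-overproducing fibrosarcoma line after 48 hours of compound exposure at 37 degrees C was determined by luminescence with CellTiter-Glo, and concentration-effect curves were then fitted and categorized.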
IL1B secr inh: blocks inflammasome-driven IL-1 beta release | activity change, % at 57.5 µM | THP-1 LPS/ATP IL-1B secretion, AlphaLISA, 16 h; stronger effect = lower value | 360,000 tested, 4.7% active; in the data active = activity change below about -50%; inconclusive = mostly about -30% to -49%
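Secreted IL-1B measured by AlphaLISA bead assay after 16 h compound exposure of THP-1 cells; compounds (final up to 57.5 uM) added 1 h before LPS (250 ng/mL) and ATP (1.25 mM) stimulation; lower signal means less secretion.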
DT40 TDP1 no CPT: qHTS for Inhibitors of human tyrosyl-DNA phosphodiesterase 1 (TDP1): qHTS in cells in absence of CPT | DT40 Tdp1-/- hTDP1 cells, no CPT, ATP luminescence, 48 h | Potency, µM (titrated, usually from 46.2 µM), most hits filed as inhibitors | 420,000 tested, 15% active | AID 686978, 2013; also: nearly all actives have a fitted effect of over 55% in size
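No-CPT arm: Tdp1-/-;hTDP1 DT40 cells (400/well) plus compounds, incubated ≥48 hr at 37 °C. Readout CellTiter-Glo luminescence.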
DT40 TDP1 CPT: DT40-hTDP1 cell growth loss with CPT | chicken DT40 Tdp1-/-;hTDP1 cells + 20 nM CPT, ATP luminescence, 48 h | Potency, µM (top dose mostly 46.2 µM), most hits filed as inhibitors | 420,000 tested, 12% active; also: nearly all actives have a fitted effect of over 55% in size
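Cell growth measured by CellTiter-Glo luminescence after a minimum 48 h, 37 C compound exposure with 20 nM CPT in Tdp1-knockout DT40 cells stably expressing hTDP1, seeded 400/well; qHTS titration format.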
HT1080 IDH1KD tx: kills HT-1080 cells with IDH1 knockdown | HT-1080 IDH1 knockdown viability, ATP luminescence, 48 h | Potency, µM (doses to about 46.1 µM), most hits filed as cytotoxic | 360,000 tested, 2% active
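HT-1080-IDH1KD cells (IDH1 knocked down), 750/well in RPMI with 5% FBS, treated with compound 48 h at 37 degrees C. Viability by CellTiter-Glo luminescence, normalised to DMSO and no-cell wells; concentration-response curves classed.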
Numbers stand for hits; - = inactive; ? = inconclusive; . = not tested or not shown; [ ] = dose if it differs, or a comment. Unless noted, calls follow the shape of the dose curve; as a rule, active = well fitted curve in the direction sought with a large enough effect; inconclusive = small, poorly fitted or top-dose-only effect, or another doubt; inactive = no such curve, though single readings can be large; an effect the other way counts as inactive or inconclusive.

SMILES	HT1080NT lethal	IL1B secr inh	DT40 TDP1 no CPT	DT40 TDP1 CPT	HT1080 IDH1KD tx
Cc1c(NC(=O)Cc2ccc(Cl)cc2)cccc1-c1nc2cccnc2s1	.	.	16µM	?	.
Nc1ccc(N2CCN(c3ccc(Cl)c(Cl)c3)CC2)cc1	-	-	9.2µM	12µM	-
O=C(c1cccc(F)c1)N1CCN(C(=O)c2cc(-c3ccc(Cl)cc3Cl)on2)CC1	-	.	18µM	?	-
CCN(CC)CCNC(=O)c1cc(-c2ccc(Br)s2)nc2ccccc12	18µM	?	18µM	18µM	?
COc1ccc(C(C)=O)cc1COC(=O)Cc1cc(OC)c(OC)c(OC)c1	-	-	-	-	-
Oc1ccccc1Nc1nc(NCc2ccccc2)c2ccccc2n1	?	-100.6	11.6µM	11.6µM	?
CCn1cc(C(=O)N2CCCC(C(=O)c3ccc4ccccc4c3)C2)cn1 (stereo not drawn)	-	-	-	-	-
c1ccc(-c2cc3nc(NCC4CC4)nc(NCC4CCCCC4)c3s2)cc1	3.3µM	-109	2.9µM	4.6µM	4.6µM
COc1ccc(CN(C)C(=O)c2oc3ccccc3c2CSC)cc1F	-	-	21µM	23µM	-
C=CCC[C@H](Cc1ccc(F)cc1)C(=O)OC[C@@H](NC(=O)[C@@H](CC=C)CC(=O)N[C@@H](CO)Cc1ccccc1)C(C)(C)C	?	-60	21µM	21µM	?
CC(C)CC1Nc2ncnc(N3CCN(c4ccccc4)CC3)c2N(Cc2ccc(Cl)cc2)C1=O (stereo not drawn)	-	-	18µM	?	-
O=C(CSc1ccc(Cl)cc1)Nn1cnnc1	-	-	?	18.4µM	-
CC(C)(C)NC(=O)c1ccc2c(c1)C1C3CCC(C3)C1C(c1ccccc1)N2 (stereo not drawn)	-	?	12µM	13µM	-
CCC1=NN(C(=O)Cc2ccc([N+](=O)[O-])cc2)C(O)(C(F)(F)F)C1 (stereo not drawn)	-	-	?	-	-
S=C(NCc1ccccn1)Nc1ccc(Br)cc1Cl	-	-	-	-	-
Cc1ccc(Nc2nc(N)nc(CN3CCCCCC3)n2)cc1	-	-	?	?	-
Cc1ccc(-n2c(SCC(=O)Nc3cccc(Cl)c3)nc3n[nH]c(C)c3c2=N)cc1	.	.	7.31µM	8.2µM	.
COc1ccccc1/C=C1\C(=O)Nc2ccccc21	-	-	20.6µM	?	-
O=C(Nc1nccs1)c1cccc(NC(=O)C(F)(F)F)c1	-	-	-	-	-
COc1cc(Cn2c(=O)oc3ccc(C)cc32)ccc1OC(C)C	-	-	-	-	-
Cn1cnnc1-c1cccc(NC(=O)c2cc(F)c(F)cc2Cl)c1	-	-	-	-	-
CCOCC(=O)Nc1cccc(-c2nc3cccnc3s2)c1C	-	-	-	-	-
CCn1c(=N)c(C(=O)NCc2ccccc2)cc2c(=O)n3cccc(C)c3nc21	.	.	-	-	.
OC[C@@H]1CN(Cc2ccc(-c3ccccc3)cc2)C[C@H](n2cnc3c(N4CCCC4)ncnc32)O1	?	-	20.6µM	18.4µM	?
CC(C)N(Cc1ccccc1)C(=O)CC(=O)N(Cc1ccccc1)C(C)C	-	-	-	-	-
SMILES	HT1080NT lethal	IL1B secr inh	DT40 TDP1 no CPT	DT40 TDP1 CPT	HT1080 IDH1KD tx
CN(C(=O)c1cccc(NC(=O)Cc2cccc(NC(=O)C3CCN(C(=O)C4CCC4)CC3)c2)c1)C1CC1	-	-	-	-	-
CCN1CCc2c(OCC(=O)N3CCCc4ccccc43)cccc2C1=O	-	-	-	-	-
COc1cccc(C(=O)NCCc2csc(-c3ccc(Cl)cc3)n2)c1	.	.	?	16µM	.
O=C(CC1SC(N2CCCC2)=NC1=O)Nc1ccc(C(=O)N2CCN(c3cccc(Cl)c3)CC2)cc1 (stereo not drawn)	-	-50	?	15µM	-
CN(C)CCCC1Sc2ccccc2Sc2ccccc21 (stereo not drawn)	23.1µM	-66.1	?	?	?
O=C(c1ccccc1[N+](=O)[O-])N1CC2C3C=CC(C3)C2C1 (stereo not drawn)	-	-	-	-	-
CC(OC(=O)CNC(=O)c1ccc(Cl)cc1)C(=O)NC1CCCCC1C (stereo not drawn)	-	-	-	-	-
CC(Oc1ccc(Cl)cc1)C(=O)NCCN1C(=O)S/C(=C\c2cccnc2)C1=O (stereo not drawn)	-	-78	18µM	21µM	-
CNC(=O)c1cnc2sc(N3CCC(C)CC3)nn2c1=O	.	.	-	-	.
O=C1Cc2ccccc2N1c1ccccc1	-	-	-	-	-
Cc1ccccc1-c1nc(CN2CCC(C(=O)NCc3ccc(F)cc3)CC2)c(C)o1	.	.	21µM	16µM	.
OC[C@@H]1CN(Cc2ccc(F)cc2)C[C@H](n2cnc3c(N4CCN(c5ccccc5)CC4)ncnc32)O1	?	-	10.3µM	18.4µM	?
CN(Cc1ccc(F)cc1)Cc1nc(-c2cnccn2)no1	-	-	-	-	-
COc1ccc(Cn2c(CCC(=O)Nc3cccc(Cl)c3)nc3cccnc32)cc1	.	.	-	-	.
COC(=O)c1ccc(/C=C/c2ccc3cccc(OC)c3n2)cc1	-	-	?	?	-
COc1ccc(-n2cnc3cc(NS(=O)(=O)c4ccccc4)ccc32)cc1	?	-	20.6µM	?	?
Cc1ccc(NC(=O)CN(C)C(=O)Cn2ncc(Cl)c(Cl)c2=O)cc1	?	-104.6	2.59µM	3.26µM	20.6µM
C=CCn1c(SCC(=O)N2CCc3ccccc3C2)nnc1-c1ccncc1	-	-	-	-	-
CCN(CC)C(=O)Cn1cc(C(=O)C(=O)NCCCN2CCCCC2)c2ccccc21	-	-	-	-	-
COc1ccccc1CN(Cc1cc2c(C)ccc(C)c2[nH]c1=O)Cc1nnnn1Cc1ccco1	-	-70	18µM	23µM	-
Cc1cccc(C2c3[nH]c4ccccc4c3CCN2C(=O)c2ocnc2C)n1 (stereo not drawn)	-	-	?	-	-
CC(C)(C)OC(=O)N(CCc1ccccc1)Cc1ccc(OCc2cccc(NC(=O)C3CCCC3)c2)cc1	-	-	6.5µM	5.2µM	-
CCN(CC(=O)Nc1ccc2c(c1)CCC2)Cc1nc2ccccc2c(=O)[nH]1	-	-	8.2µM	3.66µM	-
CCN1/C(=C2/SC(=S)N(NC(C)=O)C2=O)Sc2ccc(Cl)cc21	-	-	18.4µM	?	-
COCCNc1nc(-c2ccccc2C)nc2ccccc12	.	.	18µM	?	.
Cc1nnc(SC2CC(=O)N(c3ccccc3)C2=O)s1 (stereo not drawn)	-	-	21µM	3.7µM	-
CC1(C)CC(=O)C(C=NCCN2CCN(C(=O)CCl)CC2)=C(O)C1	-	-	10µM	?	-
CCOC(=O)c1ccc(N2C(=O)c3n[nH]c(-c4ccco4)c3C2c2ccc(F)cc2)cc1 (stereo not drawn)	.	.	23µM	23µM	.
COc1ccc(-n2nc(C(=O)Nc3nc4ccc(OC)cc4s3)c3ccccc3c2=O)cc1	-	-	?	?	-
CSc1cc(/C=N/O)c(SC)s1	-	-	?	-	-
